# Measurements as given in PubChem BioAssay (NCATS).
# Results filed as inconclusive are left out. A call without a number means that no potency is given here. Activity calls are given as the source filed them. Unless noted, calls come from the whole dose curve; as a rule, active = well fitted curve in the direction sought with a large enough effect; inconclusive = small, poorly fitted or top-dose-only effect, or another doubt; inactive = no such curve, though single readings can be large; an effect the other way counts as inactive or inconclusive.
# How the values were obtained:
# [1] = Primary qHTS for inhibitors of nuclear receptor binding SET domain protein 2 (NSD2) in an isogenic RCH-ACV NSD2 p.E1099K mutant (9B) (AID 1645876); note: nearly all actives have a fitted effect of over 70% in size; note: potency is the fitted concentration of half-maximal effect
# [2] = Primary qHTS for inhibitors of nuclear receptor binding SET domain protein 2 (NSD2) in an RCH-ACV wild type WT cells (2C) (AID 1645877); note: nearly all actives have a fitted effect of over 70% in size; note: potency is the fitted concentration of half-maximal effect
# [3] = target: N-terminal Xaa-Pro-Lys N-methyltransferase 1 (Homo sapiens) (UniProt Q9BV86); assay: Confirmatory qHTS for Inhibitors of N-terminal methyltransferase 1 (NTMT1): MTaseGlo Assay (AID 1645874); note: nearly all actives have a fitted effect of over 65% in size; note: potency is the fitted concentration of half-maximal effect;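 for activity change, negative = inhibition: luminescence from SAH made as NTMT1 methylates SPKRIA peptide using SAM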
# Sequence of N-terminal Xaa-Pro-Lys N-methyltransferase 1 (Homo sapiens) (Q9BV86 whole entry, looked up): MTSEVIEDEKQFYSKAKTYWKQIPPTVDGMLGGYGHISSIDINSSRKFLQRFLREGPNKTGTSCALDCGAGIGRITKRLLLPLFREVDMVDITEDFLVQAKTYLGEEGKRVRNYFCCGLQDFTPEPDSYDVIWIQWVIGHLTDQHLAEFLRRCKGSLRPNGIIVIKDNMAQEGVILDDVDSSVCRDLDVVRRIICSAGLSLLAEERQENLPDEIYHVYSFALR
# Procedure, shortened: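 Preincubation of NTMT1 (125 nM) plus SAM (100 uM) with test compounds lasted 15 min; methylation of 1 uM SPKRIA then proceeded 30 min in the dark at room temperature. Luciferase signal reported SAH produced.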
# [4] = target: Glutathione peroxidase 1 (Homo sapiens) (UniProt P07203); assay: Primary qHTS Assay for Inhibitors of Recombinant Selenoprotein Glutathione Peroxidase 1 (GPX1) (AID 1845191); conditions: outcome: dose series up to 48.8 µM; note: nearly all actives have a fitted effect of over 65% in size
# Sequence of Glutathione peroxidase 1 (Homo sapiens) (P07203 whole entry, looked up): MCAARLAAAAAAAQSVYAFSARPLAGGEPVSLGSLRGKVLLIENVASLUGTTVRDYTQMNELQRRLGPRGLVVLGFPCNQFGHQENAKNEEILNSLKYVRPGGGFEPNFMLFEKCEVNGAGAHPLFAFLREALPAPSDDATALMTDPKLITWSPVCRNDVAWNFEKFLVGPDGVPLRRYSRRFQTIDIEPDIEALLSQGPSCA
# Procedure, shortened: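 Recombinant GPX1 (10 nM final) was preincubated with compound for 30 min at room temperature, then reacted with 1 mM GSH, 0.5 mM CHP, 0.5 mM NADPH and 100 nM glutathione reductase; NADPH fluorescence (340/450 nm) was read at 0 and 15 min.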
# [5] = target: Catechol O-methyltransferase (Homo sapiens) (UniProt P21964); assay: Confirmatory Screen for Target Class Profiling of Small Molecule Inhibitors of Methyltransferases (AID 1745852; calls by dose curve; note: potency is the fitted concentration of half-maximal effect); conditions: MTase-Glo luminescence, SAH detection, recombinant enzyme; measured here: COMT max response; stronger effect = lower value
# Sequence of Catechol O-methyltransferase (Homo sapiens) (P21964 whole entry, looked up): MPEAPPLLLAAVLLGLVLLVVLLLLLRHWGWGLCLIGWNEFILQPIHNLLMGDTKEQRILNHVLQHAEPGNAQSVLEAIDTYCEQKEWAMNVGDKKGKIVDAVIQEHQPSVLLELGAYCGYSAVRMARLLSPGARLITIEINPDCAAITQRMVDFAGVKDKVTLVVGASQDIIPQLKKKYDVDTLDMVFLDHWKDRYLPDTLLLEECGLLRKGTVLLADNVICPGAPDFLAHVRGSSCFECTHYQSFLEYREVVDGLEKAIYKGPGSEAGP
# [6] = target: Guanidinoacetate N-methyltransferase (Homo sapiens) (UniProt Q14353); assay: as above; conditions: MTase-Glo luminescence, SAH detection, recombinant enzyme; activity change, negative = inhibition: at 57.3 µM (top of the series)
# [7] = target: Nicotinamide N-methyltransferase (Homo sapiens) (UniProt P40261); assay: as above; conditions: MTase-Glo luminescence, SAH detection, recombinant enzyme; measured here: NNMT max response; stronger effect = lower value
# Sequence of Nicotinamide N-methyltransferase (Homo sapiens) (P40261 whole entry, looked up): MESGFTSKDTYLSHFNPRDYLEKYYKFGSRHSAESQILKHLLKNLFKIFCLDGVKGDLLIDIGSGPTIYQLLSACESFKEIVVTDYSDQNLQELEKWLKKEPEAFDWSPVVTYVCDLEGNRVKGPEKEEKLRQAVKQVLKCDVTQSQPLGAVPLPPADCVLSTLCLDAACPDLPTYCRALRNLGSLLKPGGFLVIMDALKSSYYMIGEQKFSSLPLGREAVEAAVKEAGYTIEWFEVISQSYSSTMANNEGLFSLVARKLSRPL
# [8] = target: Phenylethanolamine N-methyltransferase (Homo sapiens) (UniProt P11086); assay: as above; conditions: MTase-Glo luminescence, SAH detection, recombinant enzyme; measured here: PNMT max response; stronger effect = lower value
# Sequence of Phenylethanolamine N-methyltransferase (Homo sapiens) (P11086 whole entry, looked up): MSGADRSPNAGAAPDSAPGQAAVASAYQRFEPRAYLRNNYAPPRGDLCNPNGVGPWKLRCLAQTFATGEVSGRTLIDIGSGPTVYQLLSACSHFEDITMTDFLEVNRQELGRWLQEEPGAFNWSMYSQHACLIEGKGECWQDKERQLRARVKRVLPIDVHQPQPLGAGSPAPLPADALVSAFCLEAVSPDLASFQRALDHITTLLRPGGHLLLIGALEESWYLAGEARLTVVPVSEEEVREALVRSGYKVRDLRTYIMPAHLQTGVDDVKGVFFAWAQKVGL
compound,measurement,setting,value
NCc1cccnc1,Potency,[1],inactive
same,Potency,[2],inactive
O=c1n(Cl)c(=O)n(Cl)c(=O)n1Cl,Potency,[1],inactive
same,Potency,[2],inactive
C[C@H](CN1CCOCC1)C(C(=O)N1CCCC1)(c1ccccc1)c1ccccc1,Potency,[1],inactive
same,Potency,[2],inactive
CCN(CC)CCOC(=O)C(C)(c1ccccc1)c1ccccc1,Potency,[1],inactive
C[C@]12C=CC(=O)C=C1CC[C@@H]1[C@@H]2CC[C@@]2(C)[C@H]1CC[C@]2(C)O,Potency,[1],23.7 µM (active)
O=C(CCl)c1ccc(Cl)cc1Cl,Potency,[1],inactive
same,Potency,[2],inactive
Nc1ccc(Cl)cc1C(=O)c1ccccc1F,Potency,[1],inactive
Oc1ccc([C@H]2CNCc3c2ccc(O)c3O)cc1O,Potency,[3],18.3 µM (active)
same,outcome,[4],inactive
O=C(CCCCl)c1ccc(F)cc1,Potency,[1],inactive
same,Potency,[2],inactive
Cc1ccc([N+](=O)[O-])[c]2c1[O][Hg]2,Potency,[3],0.728 µM (active)
same,Potency,[1],0.0841 µM (active)
same,Potency,[2],0.168 µM (active)
CN(C)CCc1c[nH]c2cccc(O)c12,Potency,[3],inactive
CN1C(=O)[C@@H](NC(=O)c2cc3ccccc3[nH]2)N=C(c2ccccc2)c2ccccc21,Potency,[1],inactive
same,Potency,[2],inactive
CCOC(=O)NC(O)C(Cl)(Cl)Cl (stereo not drawn),Potency,[1],inactive
same,Potency,[2],inactive
Nc1ccc(N)cc1,Potency,[1],inactive
OC(c1ccccc1)(c1ccccc1)C1CCNCC1,Potency,[1],inactive
C[C@]12CC[C@H]3[C@@H](CCC4=CC(=O)CC[C@@]43C)[C@@H]1CC[C@@H]2C(=O)O,Potency,[1],inactive
same,Potency,[2],inactive
CN1[C@@H]2CC[C@H]1CC(OC(=O)c1cc(Cl)cc(Cl)c1)C2 (stereo partly drawn),Potency,[1],inactive
CN1C(=O)CN=C(c2ccccc2)c2cc([N+](=O)[O-])ccc21,Potency,[1],inactive
same,Potency,[2],inactive
C#C[C@]1(O)CC[C@H]2[C@@H]3CCC4=CC(=O)CCC4=C3C=C[C@@]21CC,Potency,[1],inactive
same,Potency,[2],inactive
COc1cc(CC(C)N)c(OC)cc1Br (stereo not drawn),Potency,[1],10.1 µM (active)
same,Potency,[2],8.96 µM (active)
CC(CC(C#N)(c1ccccc1)c1ccccc1)N(C)C (stereo not drawn),Potency,[1],17.2 µM (active)
ClCc1cccc(Cl)c1,Potency,[1],inactive
same,Potency,[2],inactive
c1ccc2nc(N3CCNCC3)ccc2c1,Potency,[1],inactive
same,Potency,[2],inactive
COc1cc(C[C@@H](C)N)c(OC)cc1C,Potency,[1],inactive
CC[C@H](O)C(C[C@H](C)N(C)C)(c1ccccc1)c1ccccc1,Potency,[1],inactive
same,Potency,[2],inactive
Oc1c(Br)cc(Br)cc1Br,Potency,[1],inactive
same,Potency,[2],inactive
CC[C@]1(O)CC[C@H]2[C@@H]3CCC4=CCCC[C@@H]4[C@H]3CC[C@@]21C,Potency,[3],14.1 µM (active)
same,Potency,[1],9.44 µM (active)
same,Potency,[2],7.5 µM (active)
same,outcome,[4],inactive
CCS(=O)(=O)C(C)(C)S(=O)(=O)CC,Potency,[1],inactive
same,Potency,[2],inactive
C[C@H]1CNCCc2ccc(Cl)cc21,Potency,[1],inactive
C1CN2CCC1CC2,Potency,[1],inactive
same,Potency,[2],inactive
CCc1cc(OC)c(C[C@H](C)N)cc1OC,Potency,[3],inactive
same,Potency,[2],44.9 µM (active)
CC[n+]1c(-c2ccccc2)c2cc(N)ccc2c2ccc(N)cc21,Potency,[1],5.96 µM (active)
same,Potency,[2],2.66 µM (active)
COc1ccc2c3c1O[C@H]1[C@@H](O)C=C[C@H]4[C@@H](C2)N(C)CC[C@@]341,Potency,[1],6.72 µM (active)
same,Potency,[2],6.72 µM (active)
CCC1(c2ccccc2)CCC(=O)NC1=O (stereo not drawn),Potency,[1],inactive
same,Potency,[2],inactive
CN1C(=O)CN=C(c2ccccc2)c2cc(Cl)ccc21,Potency,[1],inactive
same,Potency,[2],inactive
ClCCCN1CCN(c2cccc(Cl)c2)CC1,Potency,[1],inactive
CC(Cc1ccc2c(c1)OCO2)NO (stereo not drawn),Potency,[1],inactive
same,Potency,[2],inactive
CCC(=O)OC1(c2ccccc2)CCN(C)CC1,Potency,[1],inactive
same,Potency,[2],inactive
O=C(CBr)Nc1ccc(Cl)cc1C(=O)c1ccccc1F,Potency,[1],inactive
same,Potency,[2],inactive
NC1(c2ccccc2)CCCCC1,Potency,[1],17.1 µM (active)
same,Potency,[2],24.1 µM (active)
CCOC(C(=O)OCCN(C)C)(c1ccccc1)c1ccccc1,Potency,[1],inactive
same,Potency,[2],inactive
CCc1ccc(C2CCNCC2)cc1,Potency,[1],inactive
same,Potency,[2],inactive
CCN(Cc1ccc(Cl)nc1)/C(=C/[N+](=O)[O-])NC,Potency,[1],inactive
same,Potency,[2],inactive
CC1Sc2c(C(=O)O)c(=O)c3cc(F)c(N4CCNCC4)cc3n21 (stereo not drawn),Potency,[1],inactive
same,Potency,[2],inactive
COc1cc(N)c(Cl)cc1C(=O)NC1CN2CCC1CC2 (stereo not drawn),Potency,[1],inactive
same,Potency,[2],inactive
O=C1NCN(c2ccccc2)C12CCN(CCCOc1ccc(F)cc1)CC2,Potency,[1],6.68 µM (active)
same,Potency,[2],7.5 µM (active)
Cc1nnc2n1-c1sc(CCc3ccc(CC(C)C)cc3)cc1C(c1ccccc1Cl)=NC2C (stereo not drawn),Potency,[1],7.5 µM (active)
same,Potency,[2],8.41 µM (active)
same,activity,[5],-12.7%
same,Potency,[6],48.2 µM (active)
same,activity,[7],-36.8%
same,activity,[8],-8.97%
same,outcome,[4],inactive
CN(C)CCc1c[nH]c2ccc(O)cc12,Potency,[1],inactive
same,Potency,[2],inactive
